{
  "source": "PubChem BioAssay AID652104",
  "about": "(National Center for Advancing Translational Sciences (NCATS), 2013)",
  "note": "Out of some 410,000 compounds screened, about 7,200 (1.8%) were called active. About 7% were inconclusive and are not listed. The list comes from a sample in which actives are over-represented; it also holds similar structures and randomly drawn compounds. A number with no mark means an inactive call. The call rests on the fitted dose curve; in most records, active means well fitted activation curve with a large enough effect; inconclusive means small, poorly fitted or top-dose-only effect, or another doubt; inactive means no such curve, though single readings can be large or run the other way. Potency means the concentration at half of the fitted maximal effect.",
  "data": [
    {"test": "qHTS of TDP-43 Inhibitors; further: nearly all actives have a fitted effect of over 50% in size; on growth rescue (activation): % of control where 0% means no effect", "details": "TDP-43 expressing yeast growth rescue, BacTiter-Glo, 24 h; series mostly up to 46.1 µM; growth rescue (activation): at the top concentration", "summary_of_the_method": "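Galactose-induced TDP-43 yeast, OD600=0.02, compound pinned; 24 hr, 30 deg C; BacTiter-Glo luminescence for growth. Inhibitors of TDP-43 toxicity read as activators.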", "values": [
      {"molecule": "COc1cccc(NC(=O)C(=O)NCC(c2ccc3c(c2)OCO3)N2CCN(C)CC2)c1", "note": "(stereo not drawn)", "growth rescue (activation)": "2.35%"},
      {"molecule": "Cc1ccc(S(=O)(=O)N2CCN(C(=O)Cc3sc(C)nc3-c3ccc(F)cc3)CC2)c(C)c1", "Potency": "35.5 µM (active)"},
      {"molecule": "COc1ccc(-n2ccn(CC(=O)Nc3ccc(C)c(C)c3)c(=O)c2=O)cc1OC", "growth rescue (activation)": "8.89%"},
      {"molecule": "Cn1c(=O)c(C(=O)O)nn(-c2ccccc2)c1=O", "growth rescue (activation)": "6.32%"},
      {"molecule": "O=C(Oc1ccc(C(=S)N2CCOCC2)cc1)c1ccc(F)cc1", "Potency": "7.08 µM (active)"},
      {"molecule": "COC(=O)c1ccc2nc(C3CCCCC3)c(Cc3cccc(F)c3)n2c1", "growth rescue (activation)": "12.6%"},
      {"molecule": "Cc1cc(C)c(-c2n[nH]c3c2C(c2ccccc2F)N(CCO)C3=O)c(O)c1", "note": "(stereo not drawn)", "growth rescue (activation)": "6.01%"},
      {"molecule": "Cc1ccc(Cn2c(=O)n(-c3ccc(C)cc3)c(=O)c3c2c2cc(C)ccc2n3C)cc1", "growth rescue (activation)": "3.2%"},
      {"molecule": "CCOc1ccc(OCC)c(NS(=O)(=O)c2ccc3[nH]c(=O)ccc3c2)c1", "growth rescue (activation)": "17.4%"},
      {"molecule": "CNC(=O)c1csc(Cc2c(Cl)sc3ccc(Cl)cc23)n1", "Potency": "20 µM (active)"},
      {"molecule": "COc1ccccc1N1CCN(C(=O)c2cc3c(-c4ccc(Cl)cc4)nn(C)c3s2)CC1", "Potency": "35.5 µM (active)"},
      {"molecule": "Cc1ccc(N(CC(=O)NCc2ccc(Cl)cc2)S(=O)(=O)N(C)C)cc1", "growth rescue (activation)": "1.6%"},
      {"molecule": "CN(Cc1ccccc1)C(=O)c1cn(C)c2ccc(S(=O)(=O)N(C)C3CCCCC3)cc2c1=O", "growth rescue (activation)": "1.58%"},
      {"molecule": "C/C(=N\\N)c1c(-c2ccccc2)c2cc(Br)ccc2[nH]c1=O", "Potency": "inactive"},
      {"molecule": "Nc1cccc(-c2cncc(N3CCN(Cc4ccccn4)CC3)n2)c1", "growth rescue (activation)": "-0.5%"},
      {"molecule": "COc1ccccc1NC(=O)c1oc2ccccc2c1NC(=O)C(C)C", "growth rescue (activation)": "15.9%"},
      {"molecule": "O=C(CSc1nnc(CNC(=O)c2ccc(F)cc2)o1)Nc1ccc2c(c1)OCO2", "growth rescue (activation)": "-0.573%"},
      {"molecule": "CCOc1ccc(CNCc2c(C(=O)O)c(C)n(Cc3cccc(OC)c3)c2C)cc1OC", "growth rescue (activation)": "20.8%"},
      {"molecule": "COc1ccccc1C(=O)Nc1cccc(C(=O)N2CCOCC2)c1", "growth rescue (activation)": "-30.7%"},
      {"molecule": "COc1cc(C(O)c2nc(-c3cnn(C)c3)cs2)ccc1F", "note": "(stereo not drawn)", "growth rescue (activation)": "0%"},
      {"molecule": "COc1ccc(Cl)cc1NC(=O)COC(=O)C(CC(C)C)N1C(=O)C2CC=CCC2C1=O", "note": "(stereo not drawn)", "growth rescue (activation)": "4.31%"},
      {"molecule": "CS(=O)(=O)N(CC(=O)Nc1ccc(F)cc1)C1CCCCC1", "growth rescue (activation)": "14.6%"},
      {"molecule": "COc1ccc(C(=O)NC(=S)NNC(=O)CCc2ccccc2)cc1", "Potency": "17.8 µM (active)"},
      {"molecule": "Cc1ccc(C=O)c([B-](F)(F)F)c1", "Potency": "11.2 µM (active)"},
      {"molecule": "COc1cc(/C(=C/c2ccccc2)c2ccccc2)c2c(c1)oc1ccccc12", "growth rescue (activation)": "-12.2%"},
      {"molecule": "Cc1ccc(CN2C(=O)SC(Nc3ccccc3)C2=O)cc1", "note": "(stereo not drawn)", "growth rescue (activation)": "12.3%"},
      {"molecule": "COc1ccc(CN2CCOC2=O)cc1OC", "growth rescue (activation)": "5.01%"},
      {"molecule": "CCCCC(=O)Nc1ccccc1N1CCN(c2ccc(F)cc2)CC1", "Potency": "22.4 µM (active)"},
      {"molecule": "CC(=O)Nc1ccc(NC(=O)CCCc2nc(-c3ccc(C(C)(C)C)cc3)no2)cc1", "growth rescue (activation)": "19.7%"},
      {"molecule": "CCOC(=O)c1ccc(-c2ccc(/C=C(\\C#N)C(=O)Nc3ccc(C)cc3)o2)cc1", "growth rescue (activation)": "13.1%"},
      {"molecule": "Cc1nc2ccccc2c(-c2ccccc2)c1C(=O)c1ccccc1", "Potency": "22.4 µM (active)"},
      {"molecule": "CC(=O)Oc1ccc(N(C(C)=O)S(=O)(=O)c2ccc3ccccc3c2)cc1Br", "Potency": "12.6 µM (active)"},
      {"molecule": "O=C(Nc1ccc(F)cc1F)c1cnn(-c2ccc(F)cc2)c1-n1cccc1", "growth rescue (activation)": "19.2%"},
      {"molecule": "Cc1nn2c(=O)cc(COC(=O)c3cccc(NC(=O)COc4ccccc4Cl)c3)nc2s1", "growth rescue (activation)": "13.4%"},
      {"molecule": "CCCn1c2ccccc2c2cnn(CC(=O)N(CC)c3cc(C)ccc3C)c(=O)c21", "growth rescue (activation)": "-19.8%"},
      {"molecule": "Clc1ccc(C2=CSC3=Nc4cccc5cccc(c45)N23)cc1", "Potency": "17.8 µM (active)"},
      {"molecule": "O=C(Cn1c(-c2cccs2)cc2ccccc21)NCCc1ccc(Cl)cc1", "growth rescue (activation)": "-24.1%"},
      {"molecule": "CCOC(=O)c1c(S(=O)(=O)NCC(=O)Nc2ccc(Cl)c(C(F)(F)F)c2)c(C)n(C)c1C", "growth rescue (activation)": "-5.08%"},
      {"molecule": "Cc1cccc(CNC(=O)c2sc(=O)n(Cc3ccccc3C)c2C)c1", "growth rescue (activation)": "2.11%"},
      {"molecule": "O=C(Cc1ccccc1)NCC1OCCc2ccccc21", "note": "(stereo not drawn)", "growth rescue (activation)": "14.4%"},
      {"molecule": "COc1cc(OC)cc(C(=O)NNC(=O)CNC(=O)c2ccc(Br)o2)c1", "growth rescue (activation)": "-3.31%"},
      {"molecule": "CCC(=O)N1CCc2cc(S(=O)(=O)NC(Cc3ccccc3)C(=O)NCc3ccccc3)ccc21", "note": "(stereo not drawn)", "growth rescue (activation)": "16.9%"},
      {"molecule": "CCOc1ccccc1NC(=O)CN1CCN(S(=O)(=O)c2ccc(Br)cc2)CC1", "growth rescue (activation)": "0% [at 9.22 µM]"},
      {"molecule": "CCc1nn(CC(=O)Nc2cc(C)cc(C)c2)c(=O)c2cc3sccc3n12", "growth rescue (activation)": "4.62%"},
      {"molecule": "O=C(O)C1CC(=O)N(Cc2cccnc2)C1", "note": "(stereo not drawn)", "growth rescue (activation)": "-14.9%"},
      {"molecule": "CCc1nnc(SCc2nc(-c3cccc(C)c3)oc2C)c2cc3sc(C)cc3n12", "growth rescue (activation)": "9.11%"},
      {"molecule": "COc1cc(OC)c(OC)cc1/C=C/c1nc2ccccc2c(=O)n1-c1ccc(Br)c(C)c1", "Potency": "22.4 µM (active)"},
      {"molecule": "O=C(CSc1ccc(-c2ccc(F)cc2)nn1)Nc1ccc2c(c1)OCCO2", "growth rescue (activation)": "17.7%"},
      {"molecule": "COc1ccc2c(c1)Cc1sc(NC(=O)c3ccccc3Br)nc1-2", "growth rescue (activation)": "28.2%"},
      {"molecule": "CC(Nc1ccc(-c2nc(-c3ccco3)no2)cc1[N+](=O)[O-])c1ccccc1", "note": "(stereo not drawn)", "growth rescue (activation)": "-6.77%"},
      {"molecule": "O=C(Nc1ccccc1C(=O)O)c1ccc(N2C(=O)C3CC=CCC3C2=O)cc1", "note": "(stereo not drawn)", "growth rescue (activation)": "4.44%"},
      {"molecule": "CCOc1ccc(N(CC)S(=O)(=O)N2CCCC(C(=O)Nc3ccc(C(C)=O)cc3)C2)cc1", "note": "(stereo not drawn)", "growth rescue (activation)": "2.83%"},
      {"molecule": "Cc1ccc(NC(=O)CN2C(=O)CC(C)Sc3ccccc32)c(C)c1", "note": "(stereo not drawn)", "Potency": "17.8 µM (active)"},
      {"molecule": "CC(C)c1ccc(Cn2c(COc3ccccc3)nc3ccccc32)cc1", "growth rescue (activation)": "-4.54%"},
      {"molecule": "CSc1cccc(NC(=S)N(C(C)C)C(C)c2ccccn2)c1", "note": "(stereo not drawn)", "growth rescue (activation)": "-6.51% [at 9.22 µM]"},
      {"molecule": "O=C(CCOc1ccccc1)N(Cc1cccnc1)c1nc2ccc(Cl)cc2s1", "growth rescue (activation)": "20.1%"},
      {"molecule": "O=c1cc(Cn2nnc(-c3ccc(Cl)cc3)n2)nc2sccn12", "Potency": "11.2 µM (active)"},
      {"molecule": "Cc1c(Cl)cccc1NC(=O)C1CCCN(C(=O)c2cnn(-c3ccccc3)c2-n2cccc2)C1", "note": "(stereo not drawn)", "growth rescue (activation)": "0.375%"},
      {"molecule": "COc1ccc(N2CCN(S(=O)(=O)CCNC(=O)C(c3ccccc3)c3ccccc3)CC2)cc1", "growth rescue (activation)": "17.7%"},
      {"molecule": "COc1cccc(C(=O)c2sc3nc(-c4ccccc4)cc(C(F)(F)F)c3c2N)c1", "growth rescue (activation)": "19%"},
      {"molecule": "COc1ccc(NC(=O)c2cc([N+](=O)[O-])ccc2NC(=O)CNC2CCCCC2C)c(OC)c1", "note": "(stereo not drawn)", "growth rescue (activation)": "-12.7%"},
      {"molecule": "O=C(Nc1ccc(S(=O)(=O)Nc2ncccn2)cc1)C12CC3CC(CC(C3)C1)C2", "growth rescue (activation)": "-29.9%"},
      {"molecule": "O=C(COC(=O)CSc1nnc(-c2ccc(Cl)cc2)o1)Nc1cc(Cl)cc(Cl)c1", "growth rescue (activation)": "2.47%"}
    ]}
  ]
}
